Data: PubChem BioAssay AID743327 (National Center for Advancing Translational Sciences (NCATS), 2014)
Activity calls are given as the source filed them. The call rests on the fitted dose curve.

Assay: qHTS profiling of Chloroquine Analogs as inhibitors of Plasmodium falciparum (HB3) proliferation
Settings: P. falciparum HB3 proliferation; series mostly up to 28.7 µM; activity change, negative = inhibition: at the top concentration
From the text: Plasmodium falciparum is a virulent malarial parasite that kills 1-2 million people worldwide each year. Transmitted by mosquitoes, the sporozoite form of the parasite enters the blood stream to infect hepatocytes, where they become merozoites that infect red blood cells (erythrocytes). Within erythrocytes, merozoites begin a […] cycle of growth and division, after which the parasite is released to infect new red blood cells. Gametocytes, which form within erythrocytes as well, circulate in the bloodstream and are ingested by the mosquito, thereby completing the life cycle. To profile malarial isolates for differential chemical responses and to identify inhibitors of malarial growth, an assay that measures P. falciparum growth and replication within erythrocytes was employed. This assay uses a DNA binding fluorescent dye (SYBR Green) to detect parasite DNA following cell lysis. Because mature erythrocytes lack DNA, only Plasmodium-derived DNA is detected.
The SYBR Green viability assay was adapted from a method described previously (Plouffe et al., 2008). For screening 3 ul culture medium was dispensed into 1536 well black clear bottom plates (Aurora Biotechnologies) using a Multidrop Combi (Thermo Fisher Scientific Inc.), 23 nL compounds in DMSO were added by a pin tool (Kalypsys), and 5 ul of erythrocytes infected with P. falciparum (0.3% parasitemia, 2.5% hematocrit final concentration) were added. The plates were incubated at 37 C in a humidified incubator in 5% CO2 for 72 h, and 2 ul lysis buffer (20 mM Tris HCl, 10 mM EDTA, 0.16% saponin, 1.6% triton X, 10X SYBR Green I supplied as 10,000X […] by Invitrogen) was added to each well. The plates were mixed for 25 sec with gentle shaking and incubated overnight at room temperature in the dark. The following morning, fluorescence intensity at 485(14) nm excitation and 535(25) nm emission wavelengths was measured on an EnVision (Perkin Elmer) plate reader. Plate reads were normalized relative to the control inhibitor (0.29 uM artemisinin) and vehicle (DMSO) wells present on each plate and then corrected by an algorithm using vehicle-only control plates at the beginning and end of the compound plate stack.

Row | Structure (SMILES) | activity change, negative = inhibition | Potency
1 | C[N+]1(C)CCC(=C(c2ccccc2)c2ccccc2)CC1 | -94.4% [at 14.2 µM] (inactive) | 
2 | COc1cc2c(Nc3ccc(NC(=O)c4ccccc4)cc3)ncnc2cc1OCCCN1CCOCC1 | -99.2% (inactive) | 
3 | CCOc1ccc(F)cc1C1(O)C(N)=Nc2ccc(Cl)cc21 (stereo not given) | 136% (inactive) | 
4 | CNCCC(Oc1ccccc1OC)c1ccccc1 (stereo not given) |  | 3350 nM (active)
5 | O=C(Nc1ccc(Cl)cc1)Nc1ccc(Cl)c(Cl)c1 |  | 2110 nM (active)
6 | C[C@@H]1CC[C@H]2[C@@H](C)C(=O)O[C@@H]3OC4(C)CC[C@@H]1C32OO4 (stereo not given in full) | -99.5% [at 57.5 µM] (inactive) | 
7 | O=C(O)c1cn(C2CC2)c2cc(N3CCNCC3)c(F)cc2c1=O | -16.3% (inactive) | 
8 | Cc1cccc(C)c1OCC(=O)N[C@@H](Cc1ccccc1)[C@@H](O)C[C@H](Cc1ccccc1)NC(=O)[C@H](C(C)C)N1CCCNC1=O | 141% (inactive) | 
9 | C[C@H]1c2cccc(O)c2C(O)=C2C(=O)[C@]3(O)C(O)=C(C(N)=O)C(=O)[C@@H](N(C)C)[C@@H]3[C@@H](O)[C@@H]21 |  | 8410 nM (active)
10 | CCCCN(CCCC)CC(O)c1cc(Cl)cc2c1-c1ccc(Cl)cc1C2=Cc1ccc(Cl)cc1 (stereo not given) | 146% (inactive) | 
11 | Oc1cc(Cl)ccc1Oc1ccc(Cl)cc1Cl |  | 1880 nM (active)
12 | CCCC[C@@H]1C[C@@H](C(=O)NC([C@H](C)Cl)[C@H]2O[C@H](S)[C@H](O)[C@@H](O)[C@@H]2O)N(C)C1 (stereo not given in full) |  | 33.5 nM (active)
13 | COc1cccc(CCc2ccccc2OCC(CN(C)C)OC(=O)CCC(=O)O)c1 (stereo not given) |  | 2980 nM (active)
14 | CC(C)N=C(N)N=C(N)Nc1ccc(Cl)cc1 |  | 29.8 nM (active)
15 | COc1cc2c(cc1C(F)(F)F)N(C(=O)Nc1cc(F)cc(-c3cccnc3)c1)CC2 |  | 3350 nM (active)
16 | CCN(CC)CCOCCOC(=O)C(CC)(CC)c1ccccc1 | -29.4% (inactive) | 
17 | CCc1ccc(OCc2ccccc2C(=O)Nc2ccc3nc(C)cc(N)c3c2)cc1 |  | 1190 nM (active)
18 | CO[C@H]1O[C@@H]2O[C@@]3(C)CC[C@@H]4[C@@H](C)CC[C@@H]([C@H]1C)[C@@]24OO3 | 126% (inactive) | 
19 | CCc1nc(N)nc(N)c1-c1ccc(Cl)cc1 | -100% (inactive) | 
20 | Cc1cccc(C)c1OCC(N)C(C)C (stereo not given) |  | 18800 nM (active)

Row | Structure (SMILES) | activity change, negative = inhibition | Potency
21 | CC(=O)O[C@@]12CO[C@@H]1C[C@H](O)[C@@]1(C)C(=O)[C@H](O)C3=C(C)[C@@H](OC(=O)[C@H](O)[C@@H](NC(=O)OC(C)(C)C)c4ccccc4)C[C@@](O)([C@@H](OC(=O)c4ccccc4)[C@H]21)C3(C)C |  | 9.4 nM (active)
22 | Cc1nc2c(C#N)cccc2n1-c1ccc(C(=O)NC2CC2)s1 |  | 23.7 nM (active)
23 | O=C(C[C@@H]1NCCC[C@@H]1O)Cn1cnc2ccccc2c1=O | -101% (inactive) | 
24 | CC(C)(C)c1cc(O)c(CN)c(C(C)(C)C)c1 |  | 150 nM (active)
25 | CC1=CC(=O)c2ccccc2C1=O |  | 2370 nM (active)
26 | C[C@@H]1CCC2[C@@H](C)[C@@H](O)O[C@@H]3O[C@@]4(C)CC[C@@H]1[C@@]23OO4 (stereo not given in full) | -100% (inactive) | 
27 | C[C@@H]1Cc2c([nH]c3cc(Cl)c(F)cc23)[C@]2(N1)C(=O)Nc1ccc(Cl)cc12 | 155% (inactive) | 
28 | CN(C)c1ccc2nc3ccc(=[N+](C)C)cc-3sc2c1 |  | 4.9 nM (active)
29 | C=CC(C)=C[C@@]1(C)SC(=O)C(C)=C1O | -13.8% (inactive) | 
30 | C[C@H](N)CN1CCc2ccc(Br)cc21 |  | 1500 nM (active)
31 | CNCCCCOc1ccccc1Cc1ccccc1 | -79% (inactive) | 
32 | CC(=O)N(O)CCCP(=O)(O)O |  | 266 nM (active)
33 | CCOc1ccccc1O[C@H](c1ccccc1)[C@H]1CNCCO1 | 154% (inactive) | 
34 | O=CN(O)CCCP(=O)(O)O |  | 473 nM (active)
35 | C/C(=C\c1csc(C)n1)[C@@H]1C[C@@H]2O[C@]2(C)CCC[C@H](C)[C@H](O)[C@@H](C)C(=O)C(C)(C)[C@@H](O)CC(=O)O1 | -97.6% (inactive) | 
36 | C[C@@H]1[C@@H](CC(C[C@H]2O[C@@H]3O[C@]4(C)CC[C@@H]5[C@H](C)CC[C@@H]([C@H]2C)[C@@]35OO4)C[S+](=O)([O-])c2ccc(COC(=O)N(C)C)cc2)O[C@@H]2O[C@]3(C)CC[C@H]4[C@H](C)CC[C@@H]1[C@@]24OO3 (stereo not given in full) |  | 6.7 nM (active)
37 | C[C@@H]1[C@@H](CC(C[C@H]2O[C@@H]3O[C@]4(C)CC[C@@H]5[C@H](C)CC[C@@H]([C@H]2C)[C@@]35OO4)C(=O)NCc2ccc(F)cc2)O[C@@H]2O[C@]3(C)CC[C@H]4[C@H](C)CC[C@@H]1[C@@]24OO3 (stereo not given in full) | -102% (inactive) | 
38 | CN(C)CCOC(c1ccccc1)c1ccccc1 | -20.8% (inactive) | 
39 | C=Cc1c(C)c2cc3nc(cc4[nH]c(cc5nc(cc1[nH]2)C(C)=C5CCC(=O)OC)c(CCC(=O)O)c4C)[C@@]1(C)C3=CC=C(C(=O)OC)[C@H]1C(=O)OC | -98.4% [at 14.2 µM] (inactive) | 
40 | CN1C[C@H](C(=O)N[C@]2(C)O[C@@]3(O)[C@@H]4CCCN4C(=O)[C@H](Cc4ccccc4)N3C2=O)C[C@@H]2c3cccc4[nH]cc(c34)C[C@H]21 |  | 530 nM (active)
